This passage reports outcome results from PubChem BioAssay (Tox21).

Structures are written as SMILES. Records with an inconclusive call do not appear. Active and inactive are the calls of the source. The call rests on the fitted dose curve; in most records, active means well fitted cell-killing curve with a large enough effect in the repeat runs; inconclusive means weak or mixed curves; inactive means flat fitted curve, though single readings scatter.

A short description of the test: qHTS assay to identify small molecule antagonists of the estrogen related receptor (ERR) signaling pathway - cell viability counter screen (AID 1224818). To be noted: ERR reporter cell line viability counter screen; series mostly up to 46.1 µM. From the text: National Center for Advancing Translational Sciences [NCATS]
NIH Chemical Genomics Center [NCGC]
U.S. Environmental Protection Agency [EPA]
National Institutes of Environmental Health Sciences [NIEHS]
National Toxicology Program [NTP]
U.S. Food and Drug Administration [FDA]
Estrogen related receptors (ERRs), the first orphan nuclear receptors discovered, play an important role in the control of cellular energy metabolism. ERRs are required for high-energy production in response to the environmental challenges. ERR-alpha was also identified as an adverse marker for breast cancer progression; ERR-alpha-positive tumors have a poor prognosis. To screen and to identify environmental compounds that perturb the ERR signaling pathways could provide valuable information for potential therapeutic or preventive measures in the treatment of metabolic disease. To differentiate true ERR antagonists or agonist from cytotoxic substances, the assay is multiplexed with cell viability assay.
Tox21 Assay Protocol Summary:
The ERR cells were dispensed at 2,000 cells/5 ul/well in 1536-well white plates using a Multidrop dispenser. After the assay plates were incubated at a 37 C/5% CO2 incubator for 6 hours, 23 nL of compounds dissolved in DMSO, positive and negative controls or DMSO only was transferred to the assay plate by a pin tool. The plates were incubated at 37 C for 17.5 hours. 1 ul/well of CellTiter-Fluor reagent was added into the assay plates using a Flying Reagent Dispenser. After 30 min incubation at 37 C/5% CO2, the fluorescence intensity in the plates was measured using a ViewLux plate reader.
A general note: In qHTS, concentration-response curves come from the screen itself.
With `CN(C)CCC(c1ccc(Cl)cc1)c1ccccn1` (stereo unspecified), the outcome was inactive.

For `NNc1nncc2ccccc12`, the result was inactive.

For the compound `CCN(CC)CCCC(C)Nc1ccnc2cc(Cl)ccc12` (stereo unspecified), the compound was classed as inactive.

Turning to `COc1ccc(Cl)cc1C(=O)NCCc1ccc(S(=O)(=O)NC(=O)NC2CCCCC2)cc1`, the call was inactive.

In the case of `CN(C)CCC(c1ccccc1)c1ccccn1` (stereo unspecified), the call was inactive.

As to `O=c1[nH]c(=O)n([C@H]2C[C@H](O)[C@@H](CO)O2)cc1Br`, the result was inactive.

On to `C#CCN(C)Cc1ccccc1`, for which the outcome was inactive.

For `COc1cc(Cc2cnc(N)nc2N)cc(OC)c1OC`, the compound was called inactive.

In the case of `O=C1CCC(N2C(=O)c3ccccc3C2=O)C(=O)N1` (stereo unspecified), the call was inactive.

As for `COc1ccc2cc([C@H](C)C(=O)O)ccc2c1`, the compound was called inactive.

For `Cc1cnc(C(=O)NCCc2ccc(S(=O)(=O)NC(=O)NC3CCCCC3)cc2)cn1`, the call was inactive.
